Assay outcomes from PubChem BioAssay.
Shown is part of a subset that was picked to be rich in hits.
RmlC RmlD mix: RmlC and RmlD coupled enzyme inhibitors, primary screen, biochemical, 384-well, compound mixtures, retest. RmlC/RmlD coupled enzyme inhibition, 384-well mixture HTS. inhibition, % at 5.5 µM. 0.39% of 110,000 active; in the data active = inhibition above about 30%, passing the limit was not always enough
HIV RNase H inh-1: HIV-1 RT RNase H inhibitors, primary screen, biochemical, fluorescence; Gag-Pol polyprotein (Human immunodeficiency virus type 1 group M subtype B (isolate …; RT-RNase H RNA/DNA duplex cleavage; inhibition, % at 10 µM; 1.9% of 65,000 active; in the data active = inhibition above about 50%
HIV RNase H inh-2: HIV-1 RT RNase H inhibitors, retest, confirmation, biochemical; shares compounds with HIV RNase H inh-1; Recombinant RT RNase H, fluorescent RNA/DNA duplex cleavage; inhibition, % at 10 µM; 39% of 1,000 active; in the data active = inhibition above about 48%
Starred values were filed as active, the others as inactive; i = inactive; u = inconclusive; x = no result given.

SMILES	RmlC RmlD mix	HIV RNase H inh-1	HIV RNase H inh-2
CCOC(=O)N1CC=C2C(C#N)=C(N)C(C#N)(C#N)[C@H](c3ccccc3OCC)[C@H]2C1	10.5	28.6	x
CN1CCN(CCCCOc2ccc(F)cc2)CC1	2.4	5.9	x
Cc1cc2c(c(=O)n1CCc1ccccc1)C(c1ccco1)C(C#N)=C(N)O2 (configuration not stated)	6.7	x	x
CC(C)n1c(Nn2cnnc2)nc2ccccc21	-11.8	2.8	x
COCCCNc1nc(=S)[nH]c2cc(OC)c(OC)cc12	14.1	-7.0	x
N#CC1=C(N)SC(N)=C(C#N)C1c1ccoc1	8.6	86.2*	43.9
CCC(=S)/C=C1\Sc2ccc3ccccc3c2N1CCCS(=O)(=O)O	8.5	x	x
CCCCn1c(O)c(C(C)=NCCN2CCCCC2)c(=O)[nH]c1=O	3.9	-11.3	x
O=C(c1ccc2nc(-c3ccco3)c(-c3ccco3)nc2c1)N1CCC2(CC1)OCCO2	x	74.7*	33.1
c1ccc(Nc2nc3ccccc3[nH]2)nc1	-9.3	79.5*	30.8
COC(=O)c1c(N)sc(C(C)=O)c1C	-2.3	-23.1	x
Cc1nn(CCC#N)c2c1P(=S)(N1CCCC1)OC(c1ccc(F)cc1)=N2 (configuration not stated)	-1.3	91.4*	71.5*
CC12CN3CC(C)(CN(C1)C3c1ccccc1Cl)C2O (configuration not stated)	5.2	-13.3	x
Cc1nc(N2CCCCC2)c2sc(=S)n(C)c2n1	5.7	-11.2	x
CCc1ccc(C2CC(c3ccco3)=NN2S(C)(=O)=O)cc1 (configuration not stated)	9.0	x	x
O=c1[nH]c2cc3c(cc2cc1C(c1nnnn1C1CCCC1)N1CCSCC1)OCCO3 (configuration not stated)	x	60.6*	31.9
Cc1c(O)ccc2c3c(c(=O)oc12)CCCC3	69.6	-25.7	x
CCNc1nc(NC(C)C)nc(SCCOc2ccc(C)cc2)n1	-16.6	x	x
CCN1C(=O)/C(=C2/Sc3ccc(OC)cc3N2C)SC1=Nc1cccc(O)c1	0.0	51.2*	27.6
Cc1cc(=O)[nH]c2c(C)c(Cl)ccc12	-9.5	-96.3	x
CC(C)Cn1c(=O)c(C(=O)Nc2ccncc2)c(O)c2ccccc21	x	70.6*	46.7
COc1ccc2c(c1)c1ccccc1n2C	143.8	-39.6	x
O=C(COC(=O)c1cccc(S(=O)(=O)N2CCOCC2)c1)Nc1ccc2c(c1)OCO2	i	2.6	x
CC1CC(C)CN(C(=O)CSc2nnc(-c3ccc(Cl)s3)o2)C1 (configuration not stated)	7.5	14.8	x
O=C1c2ccccc2N(Cc2ccc(Cl)cc2)C2=NCCN12	x	-11.8	x
SMILES	RmlC RmlD mix	HIV RNase H inh-1	HIV RNase H inh-2
CC(CCc1ccccc1)NC(=O)C1CCN(C(=O)c2sccc2-n2cccc2)CC1 (configuration not stated)	-43.8	-3.3	x
Cc1cc(C)c2c(=O)n(CC(=O)NCCCN3CCOCC3)sc2n1	16.2	89.6*	76.9*
O=C(CSc1nnc(Cc2ccccc2)o1)N1CCOCC1	-9.4	-5.8	x
CCOC(=O)c1c(-c2cccs2)csc1NC(=O)c1ccco1	22.2	28.1	x
CN1OC2C(=O)N(c3ccccc3)C(=O)C2C1c1ccc(F)cc1 (configuration not stated)	19.3	x	x
CN1CCN(Cc2oc(CO)cc(=O)c2O)CC1	-13.6	x	x
O=C(/C=N/O)NCCN1CCCCC1	-0.6	71.5*	23.2
O=C(CCCOc1ccccc1)n1nnc2ccccc21	6.6	-6.3	x
Fc1ccccc1CSc1nc2ncccc2[nH]1	6.8	87.6*	60.4*
O=c1c2cc(N3CCOCC3)ccc2[nH]c(=S)n1Cc1ccccn1	14.3	-1.6	x
COCCCn1cnc2c(c1=O)c1nc3ccccc3nc1n2-c1ccccc1	12.0	-3.1	x
COc1ccccc1NC(=O)c1nc[nH]c1C(=O)Nc1ccccc1OC	-5.4	82.9*	41.5
Clc1ccccc1-c1nnc2sc(-c3ccc4c(c3)OCO4)nn12	67.0	91.8*	u
COC(=O)C1C2C=CC(C3CC23)C1C(=O)OCC(=O)c1ccccc1 (configuration not stated)	-12.2	x	x
COc1ccc(OC)c(-n2cnnn2)c1	6.9	-9.8	x
COc1ccc(-c2nnc(-c3cc4ccccc4oc3=O)o2)cc1	-2.4	x	x
CCNC(=O)c1c(N)sc2c1CCCCC2	68.4	57.5*	x
CCN1CCN(C(=O)c2nn(-c3ccc(OC)cc3)c(=O)c3c2c2ccccc2n3C)CC1	x	-7.0	x
O=C(Nc1cccc(C(F)(F)F)c1)N1CCC(c2nc(-c3ccc(F)cc3)no2)CC1	6.2	67.3*	47.2
Cc1ccccc1NS(=O)(=O)c1cc(S(C)(=O)=O)ccc1Cl	-9.5	-0.3	x
Cc1ccc(C2C(C#N)=C(N)SC(N)=C2C#N)cc1	x	66.9*	26.1
O=C(CSc1ccc2nnc(-c3cccc(F)c3)n2n1)NCC1CCCO1 (configuration not stated)	6.2	73.3*	33.0
Cc1c(-c2c(C#N)c(N)nc3c2CCCCCC3)cnn1C	13.5	x	x
CCOC(=O)c1sc(NC(C)=O)c(C(=O)OCC)c1C	6.7	-3.5	x
CN(C)Cc1ccc(-c2nc3cccc4c3n2CCNC4=O)cc1	-11.6	x	x
SMILES	RmlC RmlD mix	HIV RNase H inh-1	HIV RNase H inh-2
Cc1ccc(C(=O)CN(C(=O)c2ccc(Cl)c(Cl)c2)N2C(=O)C3CCCCC3C2=O)cc1C (configuration not stated)	-1.5	x	x
c1ccc(-c2cn3c(n2)SCC3)cc1	-0.3	x	x
CCC(C(=O)NC1CCCC1)N(C(=O)Cn1nnc(-c2ccc(C)o2)n1)c1cnc2ccccc2c1 (configuration not stated)	7.3	65.9*	47.4
N#CC1=C(N)SC(N)=C(C#N)C1Cc1ccccc1	-9.0	35.0	x
CCCCN1C(=S)NC[C@@H]1Cc1cccc2ccccc12	3.7	x	x
CC(C)Sc1nc2sc3c(c2c2nnc(SCC(=O)NCc4ccco4)n12)CCCC3	-8.5	86.5*	66.9*
COc1ccc(Nc2nc(N3CCCCC3)nc3ccccc23)c(OC)c1	-20.8	x	x
CC(C)(C)C(=O)Oc1cc(N)n(S(=O)(=O)c2ccccc2)n1	x	-14.2	x
C=CCn1c(Cc2cccs2)nnc1SCC(=O)Nc1cccc(OC)c1	29.6	72.9*	42.3
Cc1cccc(-n2c(O)c(C=Nc3ccc4c(c3)OCO4)c3ccccc3c2=O)n1	-5.6	65.3*	23.1
COc1ccc(-n2c(N)c(C(=O)NCc3ccco3)sc2=S)cc1	6.6	x	x
CC(C)CNC(=O)c1c(N)n(/N=C/c2ccccn2)c2nc3ccccc3nc12	-5.5	61.1*	62.9*
CCCCCCC(=O)N(O)C1CC(=O)N(c2ccc(Br)cc2)C1=O (configuration not stated)	-5.1	23.9	x
O=c1c2ccccc2nc(SCc2ccccc2)n1Cc1ccco1	-4.1	-23.9	x
COc1ccccc1C(=O)Nc1nc(N)n(-c2ccccc2)n1	4.0	x	x
